Pf Dd2 inh: blocks in vitro growth of P. falciparum Dd2; Potency, µM (highest dose often 28.9 µM), for inactives: at the top dose activity, negative = inhibition, actives largely listed as inhibitors; P. falciparum Dd2 growth, SYBR Green, 72 h; AID 1347417; 4.3% of 120,000 active; active = well fitted inhibition curve with a large enough effect;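 note: plate controls were DMSO vehicle for no effect and reference drug for full effect; nearly all actives have a fitted effect of over 65% in size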
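Readout: SYBR Green fluorescence, 485 nm excitation, 535 nm emission, after ~16 h lysis at 37C. Before that, Dd2-infected red cells (2.5% hematocrit) grew 72 h with compound, 29 uM top final concentration.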
The depositor's hits bear a star; [ ] = another dose, or the depositor's remark. Many of the other results were omitted from the sample, so hits are more common in it than they were. Potency is the fitted concentration of half-maximal effect.

O=C(C1CCCCCC1)N1CCC(n2cc(-c3ccccc3)nn2)CC1 was read as Pf Dd2 inh -11%.
CCOC(=O)N1CCC(NC2CC(=O)N(CCc3ccc(OC)cc3)C2)CC1 (centres undefined) was read as Pf Dd2 inh inactive.
CCOC(=O)c1cnc2c(ccc3ccccc32)c1Nc1ccc(OC)c(OC)c1 was read as Pf Dd2 inh 3.5µM*.
O[C@]12CCNC[C@H]1CN(Cc1ccc(C(F)(F)F)cc1F)CC2 was read as Pf Dd2 inh -27%.
For CN1Cc2cccn2CC1CNC(=O)Cc1ccccc1 (centres undefined) the results were Pf Dd2 inh -19%.
For Cc1ccc(Cl)cc1N1CCN(C(=O)C2CCCN(Cc3nc(-c4cccc(Cl)c4)oc3C)C2)CC1 (centres undefined) the results were Pf Dd2 inh -4%.
For COc1ccccc1-n1cc(C(=O)NCc2cc3n(n2)CCNC3)cn1 the results were Pf Dd2 inh -6%.
For COc1cccc(NC(=O)COc2ccc(-c3nnc4n3CCCC4)cc2)c1 the results were Pf Dd2 inh 2.8µM*.
`COc1ccc(C(=O)N2CCN(C(=O)c3nnn4c3COC(c3ccc(F)cc3)C4)CC2)cc1` (centres undefined) gave Pf Dd2 inh 0%.
`Cc1nn(-c2ccccc2)c(C)c1[C@@H]1C=C[C@@H](NCc2cccc(C#N)c2)C1` gave Pf Dd2 inh inactive.
Screening CC(=O)N1CCc2[nH]cnc2C12CCN(C(=O)c1ccn3nnnc3c1)CC2 returned Pf Dd2 inh -3%.
For O=C1COc2ccc(Nc3ccccc3)nc2CN1CCOc1ccccc1 the results were Pf Dd2 inh -9%[44.1 µM].
For CCC(=O)Nc1ccccc1-c1nc2ccccc2n(CC(=O)Nc2ccccc2OC)c1=O the results were Pf Dd2 inh 3%.
Screening COc1ccc(NC(=O)c2c(NC(=O)COc3ccc(Cl)cc3)sc3c2CCCCC3)cc1 returned Pf Dd2 inh 3.2µM*.
Screening Cn1ncc(N2CCCC(CC(=O)NCCC3=CCCCC3)C2)cc1=O (centres undefined) returned Pf Dd2 inh -3%.
`O=C(CCc1nnn2c1CN(C(=O)Nc1cccc(F)c1)CC2)NC1CC1` gave Pf Dd2 inh inactive.
Screening O=C(N[C@@H]1CN(C(=O)C2CC2)CC[C@@H]1CO)C1CC1 returned Pf Dd2 inh -23%.
CN(CC1CCN(CCc2cccc(F)c2)CC1)C(=O)COc1cccnc1 was read as Pf Dd2 inh -25%.
For O=C(c1ccncc1)N1CCC(N2CC3CC(C2)[C@H]2CCCC(=O)N2C3)CC1 (some centres undefined) the results were Pf Dd2 inh -6%.
Screening CCC1Oc2ccc(NC(=O)c3ccccc3F)cc2CN(CCc2ccc(OC)c(OC)c2)C1=O (centres undefined) returned Pf Dd2 inh 1.8µM*.
O=C(NCc1ccc2c(c1)OCO2)C1CCN(C(=O)c2ncn3c2COC(c2ccccc2)C3)CC1 (centres undefined) was read as Pf Dd2 inh inactive.
Screening Cc1cnc(C)c(N2CCN(C(=O)CCCc3c[nH]c4ccccc34)CC2)n1 returned Pf Dd2 inh -11%.
COCC(=O)Nc1ccc(-c2noc([C@@H]3CCCN3Cc3cccnc3)n2)cn1 was read as Pf Dd2 inh 8.9µM*.
Cc1ccc(C(=O)NCC2(C)CCOCC2)s1 was read as Pf Dd2 inh -12%.
`O=C(c1ccc(N2CCCC2=O)cc1)N1CCC2(CC1)OCCCC2O` (centres undefined) gave Pf Dd2 inh -11%.
COc1ccc(NC(=O)C[C@H]2NC(=O)c3ccccc3NC2=O)cn1 was read as Pf Dd2 inh inactive.
For CCOc1ccccc1CNC(=O)c1cccn1-c1nnc(N2CCCCC2)s1 the results were Pf Dd2 inh -13%.
O=C(c1cccc(C(F)(F)F)c1)N1CCN(C2CCN(Cc3cccnc3)C2=O)CC1 (centres undefined) was read as Pf Dd2 inh -8%.
Screening COc1ccc(-c2cc(C[C@H]3CNCC[C@H]3CC(=O)N3CCOCC3)no2)cc1 returned Pf Dd2 inh 9%[44.1 µM].
For CCCCc1nn(CC(=O)NCc2c(C)noc2C)c(=O)n1-c1ccccc1 the results were Pf Dd2 inh -13%.
Screening Cc1ccccc1OCc1ccc(-c2nc(C#N)c(N3CCN(c4ccccc4)CC3)o2)o1 returned Pf Dd2 inh 11µM*.
`COCCN1CCC(N2CCN(S(=O)(=O)c3ccc(C(F)(F)F)cc3)CC2)C1=O` (centres undefined) gave Pf Dd2 inh -2%.
For CN1C[C@@H](NC(=O)c2ccc(-c3ccccc3)cc2)C[C@H]1c1nc(-c2ccncc2)no1 the results were Pf Dd2 inh 11µM*.
COc1ccccc1[C@@H]1CN(C(=O)c2cc(C(C)C)[nH]n2)C[C@H]1C(=O)O was read as Pf Dd2 inh -16%.
For CCC(Sc1nc2ccccc2c(=O)n1CCc1ccc(OC)c(OC)c1)C(=O)N(CC)CC (centres undefined) the results were Pf Dd2 inh -5%.
`Cc1nc(N2CCC(NC(=O)c3cc4ccccc4[nH]3)CC2)cc(C(F)(F)F)n1` gave Pf Dd2 inh 2µM*.
`CC1CCN(CC2CCCN(C(=O)COc3ccc(F)cc3)CC2)CC1` (centres undefined) gave Pf Dd2 inh -30%.
Screening O=C1C(N2CCN(S(=O)(=O)c3ccccc3)CC2)CCN1Cc1ccccn1 (centres undefined) returned Pf Dd2 inh -12%.
Screening CCOCCOC1CCN(S(=O)(=O)c2cccc(OC)c2)CC1 returned Pf Dd2 inh inactive.
O=C(NC1CCC(O)CC1)c1ccc(-c2ncc3cnc(-c4ccccc4)cn23)cc1 (centres undefined) was read as Pf Dd2 inh -12%[44.1 µM].
c1cc(-c2cc3c(ccn3Cc3ccncc3)c(N3CCOCC3)n2)c2cc[nH]c2c1 was read as Pf Dd2 inh inactive.
CCc1ccc2oc(-c3cc(NC(=O)c4cccs4)ccc3Cl)nc2c1 was read as Pf Dd2 inh -16%.
Screening COCC(=O)NCC1c2cc(OC)c(OC)cc2CCN1C(=O)Nc1cccc(F)c1 (centres undefined) returned Pf Dd2 inh inactive.
For CCOC(=O)C1CCCN(C(=O)CC(c2cccc([N+](=O)[O-])c2)c2c[nH]c3c(CC)cccc23)C1 (centres undefined) the results were Pf Dd2 inh 13µM*.
For Cc1ccc(-c2nnc(Nc3cccc(O)c3)c3ccccc23)cc1S(=O)(=O)N1CCOCC1 the results were Pf Dd2 inh inactive.
Screening Cc1cccc(CC(=O)N2CCC(Cc3nc(C4CCOCC4)no3)CC2)c1 returned Pf Dd2 inh 1%.
Screening O=C(NC1CCCCC1)c1ccc(CSc2nc3cccnc3n2Cc2ccc(F)cc2)cc1 returned Pf Dd2 inh 20%[5.79 µM].
COc1ccc(CN2CCCCCNC(=O)[C@@H]3CCC[C@@H]32)cc1Cn1ccnc1 was read as Pf Dd2 inh 8.9µM*.
`COc1ccc(N2CCN(CCCNC(=O)c3ccc4nc(N5CCCCC5)sc4c3)CC2)cc1` gave Pf Dd2 inh 7%.
`O=C(Cn1nc2n(c1=O)CCCC2)Nc1ccc(F)cc1` gave Pf Dd2 inh 4%.
CCn1cc2nc(SCc3ccc(F)cc3)n(Cc3ccc(Cl)cc3)c(=O)c2n1 was read as Pf Dd2 inh -4%.
COc1ccc(-c2cc(-c3cccnc3)c3cncn3c2)cn1 was read as Pf Dd2 inh -1%[44.1 µM].
For Cc1ccc(C(=O)N2CCCN(c3cc(-c4ccc(Cl)cc4)[nH]n3)CC2)cn1 the results were Pf Dd2 inh 6.3µM*.
For CCCn1cc(-c2ccncc2)cc1C(=O)N1CCN(C)CC1 the results were Pf Dd2 inh inactive.

Assay outcomes (PubChem BioAssay)
